Bioassay records deposited in PubChem BioAssay by National Center for Advancing Translational Sciences (NCATS).
GLP-1R inv ag: inverse agonists of human GLP-1 receptor; hit rate 1.6% among 410,000; Potency, µM (series often up to 38.3 µM), inactives show at the top dose activity change, negative = inhibition, actives largely listed as inhibitors; HEK293 GLP-1R CRE-luciferase, luminescence, 24 h; GLP-1R form is constitutively active; P43220; also: % is scaled to controls: 0 for no effect and ±100 for the full control effect; nearly all actives have a fitted effect of over 55% in size
Target sequence (P43220 whole entry, looked up): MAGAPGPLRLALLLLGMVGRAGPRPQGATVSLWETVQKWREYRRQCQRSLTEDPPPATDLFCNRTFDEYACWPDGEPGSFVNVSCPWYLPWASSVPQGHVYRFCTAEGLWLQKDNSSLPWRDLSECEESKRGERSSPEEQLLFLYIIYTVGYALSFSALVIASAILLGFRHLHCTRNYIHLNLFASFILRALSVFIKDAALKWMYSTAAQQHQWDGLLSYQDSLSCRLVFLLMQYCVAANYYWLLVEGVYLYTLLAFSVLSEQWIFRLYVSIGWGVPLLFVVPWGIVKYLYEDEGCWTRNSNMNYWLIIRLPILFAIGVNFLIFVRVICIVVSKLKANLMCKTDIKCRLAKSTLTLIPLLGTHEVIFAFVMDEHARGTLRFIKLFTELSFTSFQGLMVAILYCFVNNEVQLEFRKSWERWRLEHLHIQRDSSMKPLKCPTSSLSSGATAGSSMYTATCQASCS
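Assay principle: reduced luminescence from a cAMP-responsive reporter in HEK293 cells co-expressing a constitutively active GLP-1R. Conditions: 24 hr compound incubation, 37 deg C, 5% CO2.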
HepG2 tox: HepG2 cytotoxicity, counter-screen for TGF-b inhibitors; HepG2 CAGA-GFP viability, ATP luminescence, 18 h; Potency, µM (titrated, usually from 46.1 µM), for inactives: top-dose activity change, negative = cytotoxicity, usual class: cytotoxic; hit rate 0.76% among 410,000
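CellTiter-Glo luminescence gave cytotoxicity after 18 hours at 37 degrees C. The cells were HepG2 CAGA-GFP in 1% FBS DMEM, stimulated with 500 pg/mL TGF-beta after compound addition. %Activity was normalised to no-cell wells (complete cell-killing) and DMSO (no toxicity), and curves were fitted and classified.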
TGFb inhibitor: inhibitors of TGF-b signaling; HepG2 CAGA-GFP TGF-b/SMAD3 reporter, GFP fluorescence, 18 h; TGF-beta stimulated, 500 pg/mL final; Potency, µM (titrated, usually from 46.1 µM), without a hit: at the top dose activity, negative = inhibition, hits mostly inhibitors; hit rate 1.2% among 410,000; AID 588855; also: % is scaled to controls: 0 for no effect and ±100 for the full control effect; nearly all actives have a fitted effect of over 65% in size
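HEPG2 CAGA-GFP cells (1000/well, DMEM with 1% FBS) were pre-incubated 2 h at 37 degrees C, given compound by pin tool, then stimulated with TGF-beta at 500 pg/mL final for 18 h before per-cell GFP fluorescence imaging.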
GLP-1R agonist: agonists of human GLP-1 receptor. Potency, µM (series often up to 45.6 µM), for inactives: at the top dose activation, usual class: activators. AID 624172. P43220. HEK293 GLP-1R CRE-luciferase, luminescence, 4-6 h; cells express a hypersensitive GLP-1R form. hit rate 0.007% among 380,000; also: % of control where 0% means no effect
S2 tox: viability counter-screen for ATXN expression inhibitors; S2 cells (HEK-293 line with an ATXN2-luciferase reporter) viability, CellTiter-Fluor protease fluorescence, 24 h; Potency, µM (series often up to 56.7 µM), hits mostly cytotoxic; hit rate 0.49% among 400,000; also: nearly all actives have a fitted effect of over 40% in size
ATXN2 expr inh: inhibitors of ATXN2 expression. Potency, µM (series often up to 57 µM), for the others: at the top dose activity change, negative = inhibition, actives largely listed as inhibitors. AID 1745845. hit rate 0.72% among 360,000. HEK-293 ATXN2-luciferase reporter, luminescence, 24 h; also: % is scaled to controls: 0 for no effect and ±100 for the full control effect; nearly all actives have a fitted effect of over 55% in size
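ATXN2-luciferase reporter cells (luciferase flanked by upstream and downstream ATXN2 gene portions) were treated 24 h at 37 °C with compounds at up to 57 uM. SteadyGlo luminescence gave expression; GF-AFC fluorescence gave viability.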
Starred values were filed as active, the others as inactive; i = inactive; ? = inconclusive; nt = no result given; [ ] = dose if it differs, or a comment. Only some compounds are listed: those with a hit (about 3.7% of all), similar ones and a draw of the others. Calls follow the shape of the dose curve; as a rule, active = well fitted curve in the direction sought with a large enough effect; inconclusive = small, poorly fitted or top-dose-only effect, or another doubt; inactive = no such curve, though single readings can be large; an effect the other way counts as inactive or inconclusive. Potency is read from the fitted curve at half-maximal effect.

SMILES	GLP-1R inv ag	HepG2 tox	TGFb inhibitor	GLP-1R agonist	S2 tox	ATXN2 expr inh
O=S(=O)(c1cccc(Cl)c1)n1c(/C=C/c2ccccc2Cl)nc2ccccc21	?	10µM*	?	nt	nt	nt
Cc1ccc(-c2csc(NC(=O)C[n+]3cc(-c4ccccc4)n4c3CCC4)n2)cc1	?	-10%	22µM*	-5%	?	-14%
O=C(NCc1cccc(Cl)c1)c1cc(COc2ccc3ncccc3c2)on1	10µM*	-21%	?	12%	?	?
COc1ccccc1-c1nc2cc(C(=O)NC[C@H]3CCc4ccccc4O3)cc(NC(C)=O)c2n1C	nt	nt	nt	nt	i	nt
Cc1ccc(S(=O)(=O)c2ccc([N+](=O)[O-])o2)cc1	?	-100%	10µM*	-21%	11µM*	6.7µM*
CCOc1ccc(S(=O)(=O)NCCc2csc(-c3ccc(Cl)cc3)n2)cc1	?	-67%	11µM*	nt	?	?
CCCCCCCn1c(=O)c(C(=O)OC)c(N)c2ccccc21	11µM*	-12%	13µM*	17%	?	?
CCOC(=O)N1C(=O)[C@@](CC)(c2ccccc2)N1C(=O)OCC	-5%	-103%	?	0%	32µM*	-35%
COc1cccc(-n2cc(CN(C)Cc3nc(Cc4ccccc4)no3)cn2)c1	?	-13%	1%	13%	i	2%
COc1ccccc1C1CN=NC12CCCc1ccccc1C2=O (stereo not given)	7.1µM*	-3%	-13%	-6%	i	21%
CCc1ccccc1NC(=O)C(=O)NCCCN1CCOCC1	17%	-17%	6%	6%	i	0%
COc1cccc(NC(=O)c2sc3nc(C)c(C(=O)Nc4ccc(C)cc4C)c(-c4ccc(C)o4)c3c2N)c1	-10%	5%	33%	nt	i	7%
CCC(c1nnnn1Cc1ccccc1)N(Cc1ccccc1)Cc1cc2cc(C)ccc2[nH]c1=O (stereo not given)	nt	-15%	?	nt	nt	nt
O=S(=O)(NCc1cccc(Br)c1)c1ccc(-c2cc(C(F)(F)F)on2)s1	?	-31%	?	nt	nt	nt
COCc1c(C(=O)N2CCN(C3CCCC3)CC2)cnn1-c1nccc(-c2cccs2)n1	nt	nt	nt	nt	i	nt
N#Cc1ccc(-c2nc3ccc(Cl)cn3c2Cc2ccccc2C(F)(F)F)cc1	10%	-19%	?	-2%	i	12%
Cc1cn2c(=O)cc(COC(=O)c3ccc(NC(=O)c4ccc(C(C)(C)C)cc4)cc3)nc2s1	7%	8%	6%	nt	nt	nt
c1ccc(CNCCCNCCCCNCCCNCc2ccccc2)cc1	2.8µM*	7.9µM*	?	-5%	?	28µM*
CN(C(=O)c1ccoc1)c1ccccc1I	nt	2%	3%	nt	nt	nt
COc1cc(CN2CCOc3ccc(CN4CCC(O)(c5cccnc5)CC4)cc3C2)cc(OC)c1	nt	nt	nt	nt	i	nt
Cc1nc(Nc2ccncc2)c2oc3ccccc3c2n1	-12%	-30%	-12%	-19%	?	?
CC1CC(C)CN(C(=O)c2ccc3c(c2)N(Cc2ccccc2)CCS3)C1 (stereo not given)	11µM*	-72%	?	19%	?	?
COc1ccc(C2NC(=O)N(C)C3=C2C(=O)N(c2cccc(Cl)c2)C3)cc1 (stereo not given)	9%	-8%	0%	4%	i	-9%
Nc1nc(=S)[nH]c(N)c1N	nt	18%	0%	nt	nt	nt
COC(=O)c1sccc1S(=O)(=O)N(CC(=O)Nc1cc(F)ccc1F)c1ccc(C)c(C)c1	?	-8%	-24%	nt	i	4%
SMILES	GLP-1R inv ag	HepG2 tox	TGFb inhibitor	GLP-1R agonist	S2 tox	ATXN2 expr inh
CCCCS(=O)(=O)c1oc(-c2cccs2)nc1S(=O)(=O)c1ccc(F)cc1	?	5.6µM*	5µM*	nt	nt	nt
Cc1ccc(C)c(NC(=O)CSc2nnc(-c3cc4occc4n3C)n2-c2ccccc2C)c1	11µM*	-12%	3%	nt	nt	nt
Cc1ncc2c(c1CNC(=O)/C=C/c1cccs1)CCN(C(=O)c1ccc3c(c1)OCCO3)C2	nt	nt	nt	nt	i	nt
Cc1[nH]n(C(N)=S)c(=O)c1N=Nc1cccc([N+](=O)[O-])c1C	16%	20µM*	?	-6%	i	nt
CN1CCN(c2ncc3c(n2)CCN(Cc2ccc(Br)s2)C3)CC1	3.2µM*	0%	1%	nt	i	1%
CCCCCC(=O)N1C[C@H](n2cc(-c3ccc(F)cc3)nn2)[C@@H](O)C[C@@H]1c1ccc(OC)cc1	?	4%	-16%	-2%	i	4%
Cc1ccc2nc(CS)[nH]c2c1	nt	-53%	-9%	nt	nt	nt
CCOc1ccc(NC(=O)c2nc(S(=O)(=O)Cc3ccccc3F)ncc2Cl)cc1	11µM*	6.3µM*	3.2µM*	nt	nt	nt
O=S(=O)(Nc1ccc(F)cc1Cl)c1ccc(-c2cnc(C3CC3)o2)cc1	?	-54%	14µM*	10%	i	nt
Nc1ccc(C(=O)OCCCc2nc3ccccc3[nH]2)cc1	4%	10µM*	5%	0%	i	9%
CCC[C@@H]1C[C@@]1(CCC)[C@@H](NP(=O)(c1ccccc1)c1ccccc1)c1ccc(C(=O)OC)cc1	?	14µM*	11µM*	5%	?	?
CCN(CC)S(=O)(=O)c1ccc(N/N=C/c2cccnc2)nc1	2%	-2%	0%	9%	i	nt
C=C1C=CS(=O)(=O)N(Cc2ccccc2)C1	nt	11%	-9%	nt	nt	nt
O=C(CN1C2=NCCCN2c2ccccc21)c1ccc([N+](=O)[O-])cc1	-7%	16µM*	?	-4%	i	?
c1ccc(-c2nc(-c3ccccn3)no2)cc1	0%	10µM*	3%	-11%	i	4.5µM*
